In all, about 94,000 compounds went through this assay and about 2,100 (2.2%) were called active. The sample holds actives, similar compounds and a random draw of the others, so the mix is not that of the screen. Values without a mark were called inactive. Cut-off read from the data, not from the text of the source: active = activity change below about -80%; inconclusive = no clear call, values can overlap the other calls; inactive = above that.

The nature of the test: P. falciparum Dd2 growth inhibitors, primary screen, SYBR Green fluorescence, single dose replicates (AID 1159554). The conditions noted are these: 72 h, at 10 µM, stronger effect = lower value.
Regarding `CC(C)(C)[S@@](=O)N1Cc2cc(C(=O)NCc3ccc4c(c3)OCO4)nc(-c3cccc(-c4ccccc4)c3)c2[C@H]1CCO`, the activity change is -48.4%.
Then `COc1ccccc1NC(=O)N1C[C@H]2[C@@H](c3ccccc31)[C@@H](CO)N2C(=O)C1CCCC1`, with -11.4%; and `Cc1ccccc1-c1ccc2c(c1)O[C@H](CN(C)Cc1ccc(C(=O)O)cc1)[C@@H](C)CN([C@H](C)CO)S2(=O)=O`, with -8.07%.
On to `C[C@@H]1CN([C@@H](C)CO)C(=O)c2cccc(NC(=O)c3ccc(-c4nccs4)cc3)c2O[C@H]1CN(C)Cc1ccc(Cl)c(Cl)c1`, for which the activity change is -90.3% (active).
Turning to `C[C@H](CO)N1C[C@H](C)[C@@H](CN(C)Cc2cccc(F)c2)Oc2cc(C#CC3CC3)ccc2S1(=O)=O`, the activity change was -15.8%.
For the compound `C[C@H](CO)N1C[C@H](C)[C@@H](CN(C)CC2CC2)Oc2ccc(NC(=O)Nc3ccccc3)cc2CC1=O`, the activity change is -83.5% (active).
On to `CC(=O)N(C)C[C@@H]1Oc2cc(C#Cc3ccccc3F)ccc2S(=O)(=O)N([C@@H](C)CO)C[C@@H]1C`, for which the activity change is -36.8%.
Regarding `COc1cccc(S(=O)(=O)N[C@H]2C=C[C@@H](CC(=O)NCc3ccccc3)O[C@@H]2CO)c1`, the activity change is 18.4%.
Then `COc1ccc2c3c([nH]c2c1)[C@@H](CO)N(Cc1cccc(F)c1)CC31CN(CC2CC2)C1`, with -82.5% (active); and `C/C=C/c1ccc([C@H]2[C@@H](CO)N(C(=O)NCCC)[C@H]2CN(C)C(C)=O)cc1`, with 0.514%; and `CNC[C@H]1Oc2cc(C#Cc3ccccc3)ccc2S(=O)(=O)N([C@@H](C)CO)C[C@@H]1C`, with -85% (active).
For `CCS(=O)(=O)N1[C@H](CO)[C@@H](c2ccccc2)C12CN(C(=O)C1CCC1)C2` the value was 35.7%; for `C[C@@H]1CN([C@H](C)CO)S(=O)(=O)c2ccc(-c3ccccc3)cc2O[C@@H]1CN(C)CC1CC1`, -40.4%.
For `C[C@@H]1CN([C@@H](C)CO)S(=O)(=O)c2ccc(/C=C/c3ccccc3)cc2O[C@H]1CN(C)Cc1ccccc1` the value was -58.4%.
For the compound `O=C(C[C@H]1C[C@@H]2c3cc(NC(=O)C4CCC4)ccc3O[C@@H]2[C@H](CO)O1)NC1CCCCC1`, the activity change is 12%.
`COc1ccc2c3c([nH]c2c1)[C@H](CO)N(Cc1nccs1)CC31CCN(Cc2cccnc2)CC1`: the activity change was -58.7%.
Take `CC(C)CC#Cc1ccc2c(c1)O[C@@H](CN(C)C(=O)c1ccccc1F)[C@H](C)CN([C@H](C)CO)S2(=O)=O`: the activity change is -71.3%.
For the compound `CO[C@H]1CN(C)C(=O)c2cc(NC(=O)c3nc4ccccc4s3)ccc2OC[C@H](C)N(Cc2cccnc2)C[C@@H]1C`, the activity change is -15.4%.
For `COc1ccc(S(=O)(=O)N(C)C[C@@H]2OCc3ccccc3-c3ccccc3C(=O)N([C@@H](C)CO)C[C@@H]2C)cc1`, the activity change is -71.4%.
For `CCS(=O)(=O)N1CCC2(CC1)CN(Cc1ccc3c(c1)OCO3)[C@H](CO)c1[nH]c3cc(OC)ccc3c12` the value was -89.1% (active); for `Cc1ccc(S(=O)(=O)Nc2ccc3c(c2)CC(=O)N([C@H](C)CO)C[C@@H](C)[C@H](CN(C)Cc2ccc(C(F)(F)F)cc2)O3)cc1`, 32%; for `CNC[C@H]1OCCCC[C@H](C)Oc2ccc(NC(=O)Nc3ccc(C(F)(F)F)cc3)cc2C(=O)N([C@H](C)CO)C[C@@H]1C`, -14.8%.
For the compound `CCC(=O)N(C)C[C@H]1Oc2cc(/C=C/c3ccccc3)ccc2S(=O)(=O)N([C@H](C)CO)C[C@H]1C`, the activity change is -20.8%.
Then `C[C@H]1CCCCO[C@@H](CN(C)C(=O)C2CCCCC2)[C@@H](C)CN([C@@H](C)CO)C(=O)c2cc(NS(=O)(=O)c3cccs3)ccc2O1`, with -83.8% (active); and `CCNC(=O)C[C@@H]1CC[C@H]2[C@@H](COc3ccc(NC(=O)Cc4cccs4)cc3C(=O)N2C)O1`, with 3.93%; and `Cc1ccc(S(=O)(=O)Nc2ccc3c(c2)C(=O)N([C@@H](C)CO)C[C@@H](C)[C@@H](CN(C)Cc2ccc(C(=O)Nc4ccccc4N)cc2)O3)cc1`, with -61.1%.
For `Cc1nc(N2[C@H](CO)[C@H](c3ccccc3)[C@H]2CNCC2CCC2)sc1C` the value was -89.7% (active); for `O=C(C[C@@H]1CC[C@@H](NS(=O)(=O)c2ccc(F)cc2)[C@@H](CO)O1)NCCc1ccncc1`, 23.4%; for `C[C@@H]1CN([C@@H](C)CO)C(=O)c2cccc(NC(=O)Nc3ccc(F)cc3)c2O[C@H]1CN(C)C(=O)Nc1ccc(F)cc1`, -7.48%.
For `C[C@H]1CN([C@@H](C)CO)S(=O)(=O)c2ccc(C#CCN(C)C)cc2O[C@H]1CN(C)C(=O)c1ccccc1F` the value was -28.9%; for `COc1ccc2c3c([nH]c2c1)[C@H](CO)N(Cc1cccc(F)c1)CC31CCN(Cc2ccccn2)CC1`, -92.5% (active); for `CN(C)CC(=O)N[C@@H]1CC[C@H](CC(=O)O)O[C@H]1CO`, 14.9%.
As to `CCCN(C)C[C@@H]1OCCCC[C@H](C)Oc2ccc(NS(=O)(=O)c3ccc(C)cc3)cc2C(=O)N([C@H](C)CO)C[C@@H]1C`, the activity change was -87.8% (active).
For `COc1ccc(S(=O)(=O)N(C)C[C@H]2OCCCC[C@@H](C)Oc3ccc(NS(=O)(=O)c4ccc(C)cc4)cc3C(=O)N([C@@H](C)CO)C[C@@H]2C)cc1` the value was -36.4%; for `CN1CCN(C(=O)C[C@H]2CC[C@H]3[C@@H](COc4ccc(NC(=O)C5CCC5)cc4C(=O)N3C)O2)CC1`, -19.8%.
For `COc1ccc2c3c([nH]c2c1)[C@@H](CO)N(Cc1nccs1)CC31CCN(C(=O)C2CCCC2)CC1` the value was -74.5%.
For `CCC(=O)N1CCC2(CC1)CN(Cc1cc(F)ccc1F)[C@@H](CO)c1c2c2ccc(OC)cc2n1C`, the activity change was -73%.
Then `C[C@@H]1CN([C@@H](C)CO)C(=O)c2c(c3ccccc3n2C)-c2ccccc2CO[C@H]1CN(C)S(=O)(=O)c1cccs1`, with -56.5%.
Then `CC(C)NC(=O)N(C)C[C@H]1OCCCC[C@@H](C)Oc2ccc(NC(=O)C3CCCCC3)cc2C(=O)N([C@H](C)CO)C[C@H]1C`, with -37.9%.
Then `CCCNC(=O)Nc1ccc2c(c1)C(=O)N(C)C[C@@H](OC)[C@H](C)CN(CCC)[C@@H](C)CO2`, with 21.3%; and `O=C(C1CCCCC1)N1CC2(C1)[C@H](c1ccccc1)[C@@H](CO)N2Cc1cncnc1`, with 32.5%; and `CC(C)NC(=O)Nc1ccc2c(c1)CC(=O)N([C@H](C)CO)C[C@@H](C)[C@@H](CN(C)Cc1ccc(C(=O)Nc3ccccc3N)cc1)O2`, with -49.7%.
As for `O=C(c1ccc(F)cc1)N1CC2(C1)[C@H](c1ccccc1)[C@@H](CO)N2Cc1ccccn1`, the activity change is -24.5%.
Then `COCC(=O)Nc1ccc2c(c1)C(=O)N(C)[C@H]1CC[C@@H](CC(=O)NCc3cccc(F)c3)O[C@H]1CO2`, with -2.71%; and `C[C@@H]1CN([C@H](C)CO)S(=O)(=O)c2ccc(C#Cc3ccncc3)cc2O[C@@H]1CN(C)S(=O)(=O)c1ccc(F)cc1`, with -83% (active).

The values are drawn from PubChem BioAssay AID1159554 (Broad Institute, 2015).
